VDR inhibitor: blocks the human vitamin D receptor. P11473. VDR-SRC2-3 peptide fluorescence polarization, 2 h. Potency, µM, most hits filed as inhibitors. 400,000 compounds, 0.93% hits. AID 504847
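Measured by FP: displacement of SRC2-3 coactivator peptide from VDR by library compounds, following a two-hour ambient incubation.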
PLK1 PBD block: PLK1 (human) polo-box domain binding inhibition | P53350 | Potency, µM, usual class: inhibitors | 360,000 compounds, 2.8% hits | Plk1 PBD binding of FITC phosphopeptide, fluorescence polarization; also: series mostly up to about 57 µM; nearly all actives have a fitted effect of over 65% in size
USP2a block: blocks human ubiquitin-specific protease USP2a; O75604; USP2 core, Ub-CHOP2 coupled fluorogenic reporter, 485/531; Potency, µM (highest dose often 38.3 µM), usual class: inhibitors; 330,000 compounds, 0.01% hits
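Cell-free coupled assay: 10nM USP2 core preincubated 30min RT with compound in Tris-HCl pH 8.0/CaCl2/CHAPS buffer, then 25nM Ub-CHOP2 and 25nM reporter substrate; fluorescence (Ex 485/Em 531) read after 60min RT, normalized to NEM inhibition, concentration-response curves fitted.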
Coupling enz: counter-screen for Giardia aldolase inhibitors: coupling enzyme system; activity change, negative = inhibition, % at 58.2 µM, hits read low; coupling enzyme system counterscreen, AmpLite Red fluorescence; 290,000 compounds, 0.67% hits; in the data active = activity change below about -30%
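Activity here indicates interference with the coupling reaction, not aldolase inhibition. Compounds at 57.5 uM final met coupling enzymes for 10 min at RT; substrate and AmpLite Red detection followed, with a 525/598 nm fluorescence read after 20 min.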
GALK inhibitor: blocks human galactokinase activity; AID 1868; Potency, µM (series often up to 57.5 µM), most hits filed as inhibitors; P51570; Purified GALK, Kinase-Glo residual ATP luminescence; 270,000 compounds, 0.007% hits
Target sequence (P51570 whole entry, looked up): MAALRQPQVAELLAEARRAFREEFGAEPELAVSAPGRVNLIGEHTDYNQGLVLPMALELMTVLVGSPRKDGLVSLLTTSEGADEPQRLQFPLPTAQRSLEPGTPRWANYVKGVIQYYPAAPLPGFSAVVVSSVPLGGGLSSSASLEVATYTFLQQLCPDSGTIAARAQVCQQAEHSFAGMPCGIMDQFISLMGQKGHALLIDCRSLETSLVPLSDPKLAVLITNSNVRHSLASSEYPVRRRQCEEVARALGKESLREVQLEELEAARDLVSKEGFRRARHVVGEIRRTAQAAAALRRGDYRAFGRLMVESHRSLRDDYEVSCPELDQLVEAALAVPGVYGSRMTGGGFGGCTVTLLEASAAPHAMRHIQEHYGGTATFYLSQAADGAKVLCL
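Luminescence from leftover ATP (Ultra-Glo luciferase/luciferin) served as read-out after a 1 h room-temperature reaction of 5 nM GALK with 35 uM ATP and 100 uM galactose.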
USP1-UAF1 inh: blocks the human USP1/UAF1 deubiquitinase complex; O94782; recombinant USP1/UAF1, Ub-Rhodamine cleavage fluorescence; AID 743255; Potency, µM (titrated, usually from 57.1 µM), most hits filed as inhibitors; 390,000 compounds, 0.23% hits; also: nearly all actives have a fitted effect of over 60% in size
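1 nM enzyme complex + cpd, 15 min RT; start with Ub-Rho 150nM final; kinetic fluorescence ex 480/em 540, 6 reads q60 s. Buffer 50mM HEPES pH 7.8, 0.5mM EDTA, 0.1 mg/ml BSA, 1mM TCEP, 0.01% Tween-20.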
Each line names hits and unclear results; the compound was inactive in the other large screens. Only some compounds are listed: those with a hit (about 3.2% of all), similar ones and a draw of the others. Unless noted, calls follow the shape of the dose curve; as a rule, active = well fitted curve in the direction sought with a large enough effect; inconclusive = small, poorly fitted or top-dose-only effect, or another doubt; inactive = no such curve, though single readings can be large; an effect the other way counts as inactive or inconclusive.

CCOC(=O)C(CS)NCCN[C@@H](CS)C(=O)OCC (stereo partly specified)	VDR inhibitor 28µM (no result: PLK1 PBD block, USP2a block, Coupling enz, GALK inhibitor, USP1-UAF1 inh)
Cc1sc(/N=C/c2c(O)ccc3ccccc23)c(C#N)c1C	none (no result: VDR inhibitor, PLK1 PBD block, USP1-UAF1 inh)
CCC(=O)N1CCCC(C)(C(=O)Nc2ccc(OC(F)F)cc2)C1 (stereo unspecified)	none (no result: VDR inhibitor, USP2a block, Coupling enz, GALK inhibitor, USP1-UAF1 inh)
O=C(CCc1nc2ccccc2[nH]1)N1CCc2ccccc2C1	PLK1 PBD block inconclusive, Coupling enz -34, USP1-UAF1 inh inconclusive (no result: GALK inhibitor)
Cc1ccc(C(=O)NC(=S)NNC(=O)c2ccc([N+](=O)[O-])cc2)cc1	none
Cc1cc(N2C(=O)c3ccc(C(=O)Nc4ccccc4O)cc3C2=O)no1	none
CCN1C(=O)c2cccc3c(N)ccc(c23)C1=O	PLK1 PBD block 3µM, USP2a block inconclusive (no result: GALK inhibitor)
CS(=O)(=O)Nc1cccc(-c2nc(Nc3ccc(F)cc3)c3ccccc3n2)c1	none (no result: PLK1 PBD block, USP2a block, GALK inhibitor, USP1-UAF1 inh)
CC[n+]1ccc(C[n+]2ccccc2)c2ccccc21	Coupling enz -32
COCCn1c(=O)[nH]c2cc(C(=O)NC3CCCCCC3)ccc2c1=O	none
O=c1c2ccccc2n2c(=S)[nH]nc2n1-c1ccccc1	PLK1 PBD block 21µM, USP1-UAF1 inh inconclusive
Cc1cc(C)cc(NC(=O)c2ccccc2NC(=O)CCC(=O)O)c1	none
c1ccc(CCSc2ncnc3nc[nH]c23)cc1	none (no result: GALK inhibitor)
CCn1c(CN2CCN(C(=O)c3ccco3)CC2)nc2c1c(=O)n(C)c(=O)n2C	none
O=C(COC(=O)/C=C/c1ccc(Cl)cc1)NCCN1C(=O)CSC1=O	PLK1 PBD block 17µM
CCCC[n+]1ccn(C2=C([O-])c3ccccc3C(=O)/C2=N\S(=O)(=O)c2ccc(Br)cc2)c1	Coupling enz -58.8, USP1-UAF1 inh inconclusive (no result: GALK inhibitor)
C=CCSC1=C(C#N)C(c2ccccc2OCC)C(C#N)C(=O)N1 (stereo unspecified)	PLK1 PBD block 27µM
Cc1cccc(N2C(=O)/C(=C\c3ccc(OC(F)F)cc3)c3ccccc3C2=O)c1	VDR inhibitor 35µM, PLK1 PBD block 2.4µM, USP1-UAF1 inh inconclusive
c1ccc(-c2cc(-c3ccccc3)on2)cc1	VDR inhibitor inconclusive, PLK1 PBD block 13µM
CCC1CN(C(=O)N2CCC(C(=O)Nc3ccccc3OC)CC2)c2ccccc2O1 (stereo unspecified)	VDR inhibitor inconclusive, PLK1 PBD block 27µM (no result: Coupling enz)
COc1ccc(-c2csc(NC(=O)c3ccc(S(=O)(=O)N4CCc5ccccc5C4)cc3)n2)c(OC)c1	none
CCC1CN(C(=O)Nc2cccc(OC)c2)c2ccccc2O1 (stereo unspecified)	none (no result: PLK1 PBD block, USP2a block, Coupling enz, GALK inhibitor)
CC1CCN(S(=O)(=O)c2cccc(-c3nnc(-c4cccnc4)o3)c2)CC1	VDR inhibitor inconclusive, PLK1 PBD block 15µM
COc1cccc(/C=C/C(=O)Nc2ccc3nc4n(c(=O)c3c2)CCCC4)c1OC	none
CN(C)c1ccc2c(O)cc(=O)n(C)c2c1	VDR inhibitor 32µM, Coupling enz -37
Cc1nn(C)c(C)c1N1C(=O)c2cccc3c(N)ccc(c23)C1=O	PLK1 PBD block 2.7µM, USP2a block inconclusive, USP1-UAF1 inh 25µM (no result: GALK inhibitor)
COc1ccc(CNC(=O)c2ccc(-c3nc(CSc4ccc(C)cc4)c(C)o3)cc2)cc1OC	none (no result: PLK1 PBD block, USP2a block, Coupling enz, GALK inhibitor)
Cc1cc(C)nc(SC(C(=O)O)c2ccccc2)n1 (stereo unspecified)	PLK1 PBD block inconclusive
O=C(Nc1ccc(C(=O)N2CCC(O)(c3ccc(Cl)c(C(F)(F)F)c3)CC2)cc1)c1ccc(Br)o1	none (no result: Coupling enz, GALK inhibitor)
NS(=O)(=O)c1ccc(N=Nc2ccc(O)c3ncccc23)cc1	none
CCOC(=O)c1ccc2c(c1)C1C=CCC1C(C(=O)O)N2 (stereo unspecified)	none (no result: VDR inhibitor, PLK1 PBD block, USP1-UAF1 inh)
O=C(c1ccc([N+](=O)[O-])cc1)N1CCSC1c1ccc(Cl)cc1 (stereo unspecified)	none
COC(=O)c1c(NC(=O)/C=C/C(=O)O)sc(C)c1-c1ccc(C)c(C)c1	VDR inhibitor 89.1µM, PLK1 PBD block inconclusive
CN1C(=O)CON=C1c1cccc2ccccc12	none (no result: VDR inhibitor, USP2a block, Coupling enz, GALK inhibitor, USP1-UAF1 inh)
C#CC1CN(Cc2ccccc2)CC(C#C)N1C (stereo unspecified)	PLK1 PBD block 30µM
CCc1c(C)sc(NC(=O)c2cc(-c3ccc(O)cc3)on2)c1C#N	VDR inhibitor inconclusive, PLK1 PBD block 19µM
O=[N+]([O-])c1ccc(N/N=C/c2cccc(O)c2O)cc1	VDR inhibitor inconclusive, PLK1 PBD block 26.7µM
CCc1ccccc1NC(=O)c1sc2nc(C)cc(C)c2c1N	VDR inhibitor inconclusive, PLK1 PBD block 23.8µM
Cc1cccc(OC(C)C(=O)NCc2ccc(S(N)(=O)=O)cc2)c1 (stereo unspecified)	none
CCC(=O)N1CCc2cc(S(=O)(=O)NCc3ccc(C)cc3)ccc21	none (no result: PLK1 PBD block, USP2a block, Coupling enz, GALK inhibitor)
O=C(O)c1cc2nc3c(c(C(F)(F)F)n2n1)CCCC3	none
COc1c(O)cc2c(c1O)C1OC(CO)C(O)C(O)C1OC2=O (stereo unspecified)	none (no result: Coupling enz, GALK inhibitor)
COc1ccc(N2C(=O)C(Cl)=C(Nc3c(C)n(C)n(-c4ccccc4)c3=O)C2=O)cc1	VDR inhibitor inconclusive, PLK1 PBD block 24µM
COc1ccc(S(=O)(=O)Nc2c(C(=O)O)[nH]c3ccccc23)c(OC)c1	none
O=C(/C=C/c1ccccc1)NC(NC(=S)Nc1ccc(Cl)cc1)C(Cl)(Cl)Cl (stereo unspecified)	VDR inhibitor inconclusive, PLK1 PBD block 27µM
COc1cc(C2C3CN(C)CC=C3C(C#N)=C(N)C2(C#N)C#N)ccc1OC(C)C (stereo unspecified)	PLK1 PBD block inconclusive, USP1-UAF1 inh inconclusive
CSc1cnn(-c2ccccc2)c(=O)c1SC	PLK1 PBD block inconclusive
O=c1c2c([N+](=O)[O-])cc([N+](=O)[O-])cc2sn1Cc1ccccc1	VDR inhibitor 22µM, PLK1 PBD block 0.75µM (no result: GALK inhibitor)
Cc1ccc(-c2csc(NC(=O)c3ccc(Br)cc3)c2C(=O)O)cc1	PLK1 PBD block inconclusive, Coupling enz -30, USP1-UAF1 inh inconclusive
CC(Sc1nc2c(c(=O)[nH]1)CCCC2)C(=O)Nc1ccccc1C#N (stereo unspecified)	none
CC[C@@H]1C/C=C\Cc2ccccc2[C@H](C(=O)C[C@@H](O)CC(C)=O)OC1=O	PLK1 PBD block inconclusive (no result: Coupling enz, GALK inhibitor)
CC1C=CCC2C(=O)N(c3cccc(C(=O)NCCc4ccccc4)c3)C(=O)C12 (stereo unspecified)	none

Screens deposited in PubChem BioAssay by National Center for Advancing Translational Sciences (NCATS).
